Measured values from PMC12864922, “TDP-43 directly inhibits mRNA accumulation in neurites through modulation of mRNA stability”.
The full ranking holds about 9,900 sequences; the median of “r (bound/input frequency ratio)” is about 0.7, and the highest 2% start at about 6.5. Only a selection was taken, and the highest values are over-represented in it overall.

B1: ENSMUSG00000004113.257|Cacna1b|213:217 (ssRNA)
RNA: GGGAGUUCUACAGUCCGACGAUCGCUUCGAUAUCCGCAUGCUAGAUGCUGAAGAGUGCAAAACGCUAGCAAAGAAGAGGCUGGGGUUAGAGGAAGAAGCCCGCACUGGCCGUGUUACAAGAAACUGGCAGGAAGGAAAUGGCCCUGGAACAGGCCAGGUGCCUAGAGCUAAGUCAGGCCCCUGGCUUAGCACUAGAAAAAAUAAAACCUCAUGGCUGCUUUGCAAAGGGAAAACCCAUGCUCAGGAAGGUGUUCACACACCACAGAUAGCUGGGAGGCCACGAGAGAAAGGUUGCACACAGACCUCUUGCGGUCGCACUAGUGUGGAAUUCUCGGGUGUCAAGG
B2: ENSMUSG00000028439.88|Fam219a (ssRNA)
RNA: GGGAGUUCUACAGUCCGACGAUCGCUUCGAUAUCCGCAUGCUAGGAAAGGGGUUUUGAGAAGAAAAGGAUCCAAGCAAUGGGGGCAGUUCUCACACCUCAGAGCCCCUCUCCCCAAACCCUGUGCCAGCCCAUAUACCUAUUUGUGUUUUCCCCUCAUCUCCAGAUGGGAAGCCUGGCAGCGCUGUCCAAAGGGAUACUGUCUCUCCAUUAGAUAACUCCUUCCACUGUCUCCCUCCCCCGCUUUCUUACUUUCUGAGGGUUGGGAAGGUAAGAUGGGCCUUAGAGAGAAGCCAGGUUUGGGGCUCUUGCGGUCGCACUAGUGUGGAAUUCUCGGGUGUCAAGG
B3: ENSMUSG00000031028.91|Tub (ssRNA)
RNA: GGGAGUUCUACAGUCCGACGAUCGCUUCGAUAUCCGCAUGCUACAAGCUGUAUGUAGAAAAAGCUCUGGUGGUCAGCAGAAAGCACUCCCACUUCAAAAGGGCCCAUUAGGCCCAAAGGGGGUUAGGAGUGGUAGGGAUAGGUGCGUGGCAGGUCCCUGCUAGGAUUGCAGGGGCCUGGCCAUGUGUAUUAGCUGGAGGCUUAGAAUGCUAGCUCAUUUGUUGCUACAGAUUUGCCCAGUGCUUGCACACGUAAGAACCCAGCUCUCAAGGCCAAAUAUCUGAGUGGAUGGGGAUGAUAGGAGCUCUUGCGGUCGCACUAGUGUGGAAUUCUCGGGUGUCAAGG
B4: ENSMUSG00000031028.31|Tub|122:126 (ssRNA)
RNA: GGGAGUUCUACAGUCCGACGAUCGCUUCGAUAUCCGCAUGCUACUGCCUGCCAAGACAGCCCUGCCUACCCUCUGUUCAUAGGCCCUCUAUGGGCUUUCUGGCCUUACCAACCAGAGACUGGCUGCUCUGCCUCUGCUGCUGAAGCAGGGGGGACAGCAAAUGGCAUACACAGGAGAAGAAUAUUUCUGUGCCCCAAGGUCAACACACAUGCCCAGUCCUGGGUCAGUCCCCUGCUGCAGUGGUGUUAUCACACCGGAAAGCCUCUUCACCUGGAGGUACAGAGGGAGAGGAAGCACAAGCCUCUCUUGCGGUCGCACUAGUGUGGAAUUCUCGGGUGUCAAGG
B5: ENSMUSG00000042529.154|Kcnj12 (ssRNA)
RNA: GGGAGUUCUACAGUCCGACGAUCGCUUCGAUAUCCGCAUGCUAAACACCAGAGUGGGUGCUUCUUAGAAAAGGACACUCAGGAAAUUAGUAUGGGGUCUGGGUCCCACAUCCCCAGGAAGUGGGUCAGCCCCACGUCCCCCGCUGGACUCACAGCUUGAGUUGUGCCUUAGAGACUCUGGUUGUCUGGCUUCCGUCAUUUCUGGUUUUCUCAGACUUGUUUAAUCUUUCCCUACUGCCCUAAGUCCACUCAUGAAGCUCCCCAGGCCCUUCUGAGAUUGCAGAGGCUGCUUGCUCAUAGCCAUCUCUUGCGGUCGCACUAGUGUGGAAUUCUCGGGUGUCAAGG
B6: ENSMUSG00000061578.1390|Ksr2|74:78;177:181 (ssRNA)
RNA: GGGAGUUCUACAGUCCGACGAUCGCUUCGAUAUCCGCAUGCUACUUUGUAAAUGAUUCUGUUGCCUUUUUCUAAACACAAAGUAUAUAUACCUAUAAAUGCUAUAUAUAUUAUAUAACACAAUAUACAUAAAGACUACUUCUUGUACAGCCCUCCACGGACCUCAGGCCCACUGUUUUCUCCAUGUCUGUCUGUACUGACUGUUGCAGAAUGAGCUGAUCAUACAUCUUGAUUCUCCAUUUUCCUUCUGGACCACAUGUCUCUUCCUUUUCCUUUUUAGAUCUGUCUUGCUCUCUGUCUCUCUCUCUUGCGGUCGCACUAGUGUGGAAUUCUCGGGUGUCAAGG
B7: ENSMUSG00000022095.44|Fam160b2 (ssRNA)
RNA: GGGAGUUCUACAGUCCGACGAUCGCUUCGAUAUCCGCAUGCUACUGGCUCCUAAGGCAGUGGUAUUCUUGGAGCCUUUUAGAGGAGCUAGAGGAUGGCCAGUGAGCGCCUAGAUGCUGCCCUGCAUGUGUUGCGUGACUAUCUCUGCUAUAUUGUGACCAGGGCCACAACAUGAGACAACUCCAGGGGCCAGGGAGAUGAACUGCUGUCUUUGAGGCUGGCUAAAAAAACAAUCCAGUCCAGAGAGAUGGGGAGGGGGGGAGCAAGAACCCUGUCUGUUACAUUAGGUAUCAUGGAAGCUGCUCUCUUGCGGUCGCACUAGUGUGGAAUUCUCGGGUGUCAAGG
B8: ENSMUSG00000029636.316|Wasf3 (ssRNA)
RNA: GGGAGUUCUACAGUCCGACGAUCGCUUCGAUAUCCGCAUGCUAUGGCAAAACUUUUUUUGGUAAGGUCCUUAUGCUCUCAGGGUGGAGGGAAGACAUUAAAGCUACGCAGCCAUUGUCAGGAUUUUUUCUACUGAUGUCACAUCAGAAUAUAACUAGUGGCUCCUUACUCACAAAUGUUCACGAGCUUCUCCGUUGUCACUUGUCCUGUAGUUUUGCCAACAAGUUAAUUUUAGUUUGAUUUUAUAGCUAGAGAGAAAGCUUUUGCCCGUUGCAUUCUGUAACCUUCAAAAGAAUGAGAAACGCUCUUGCGGUCGCACUAGUGUGGAAUUCUCGGGUGUCAAGG
B9: ENSMUSG00000061578.330|Ksr2|114:118 (ssRNA)
RNA: GGGAGUUCUACAGUCCGACGAUCGCUUCGAUAUCCGCAUGCUACUCCAAGGAAGCCAGGGGAGGGGGACUCCUCAGGAAGGAGUGACCAGUCACCUGCCUCCCAGGGUUCUGCCUUGCCCUUAAGCUAGGGUCCUUCAAGCAUCCACAGACUUAGACACACGUGGUAACAUGCUUGUAAUCCUGGCACUCUGGAGGCUGAGGCAGGAGGAUAACAAGUCUAGACUAUAUAUGAUUUCUGAGGGUCUGUUAGUGAAUAAGUACCUGGAUGACAUGGGACAAGUCCCAGCCUUCCCUGCUCCUGCCUCUUGCGGUCGCACUAGUGUGGAAUUCUCGGGUGUCAAGG
B10: ENSMUSG00000061578.809|Ksr2 (ssRNA)
RNA: GGGAGUUCUACAGUCCGACGAUCGCUUCGAUAUCCGCAUGCUACUUUGCCUCUACUAGAUGAUCUUGCAUCUGUCUUUGUGGGACUCUUUUUAUGAGGAACCAGUCCUGUUGAAUCGGGGUGCUCUGUAUUAGUUAUUUUUGUAACUUGUGAUUGUAACCAAAUGCCCGAUAGAAACAGCAUUCUGGCUCACAGUUUCAAAGGGCUCAGUCCAUAGCUGCCUGACUCUGUGUUUCUAGGCCUUUCUUGAGGCAAGUGUUCAUCAUGAUAGUGUGAGGGUGAGGAGGAGUUUCUUCAUGGCAAACUCUUGCGGUCGCACUAGUGUGGAAUUCUCGGGUGUCAAGG
B11: ENSMUSG00000034801.220|Sos2 (ssRNA)
RNA: GGGAGUUCUACAGUCCGACGAUCGCUUCGAUAUCCGCAUGCUAAUUUGACUAAUUUGUAAGUCUGGAACAAAAGUGUCUUAUGGCAUAAGAACCAACUGCCAUUGUCAAACCUAUUAACUGUCUUUAAUCUCGUGUUAACUGAAAUUUUUGAAAAGUUUUUCCAGAUUAGUAAUAUUUAAACAGAAAAUACUUUAAAAAGCUUUAUUAAAUUUUUUAAUCAGGAUAAAGCUUUGCCAUUUGGAUACUAUCAUUCAAAGUGAUCAAGGUAUGUAUGUUAUGCUGAUAGUGCAGUAGCAGCCAUUCUCUUGCGGUCGCACUAGUGUGGAAUUCUCGGGUGUCAAGG
B12: ENSMUSG00000031028.102|Tub (ssRNA)
RNA: GGGAGUUCUACAGUCCGACGAUCGCUUCGAUAUCCGCAUGCUAGGCCCAAAGGGGGUUAGGAGUGGUAGGGAUAGGUGCGUGGCAGGUCCCUGCUAGGAUUGCAGGGGCCUGGCCAUGUGUAUUAGCUGGAGGCUUAGAAUGCUAGCUCAUUUGUUGCUACAGAUUUGCCCAGUGCUUGCACACGUAAGAACCCAGCUCUCAAGGCCAAAUAUCUGAGUGGAUGGGGAUGAUAGGAGUCAUCCAGUAGACUCCCUACAUCAGGGCUCUCAGCAGCCCCAGCACAACACCUAUGACACACACACCUCUUGCGGUCGCACUAGUGUGGAAUUCUCGGGUGUCAAGG
B13: ENSMUSG00000032194.202|Kank2|53:57 (ssRNA)
RNA: GGGAGUUCUACAGUCCGACGAUCGCUUCGAUAUCCGCAUGCUAGACAGGCUGCACCUUUCUCUAACUGGGGUUCCUUUCUGGCCCCAGGAUCUCACACACGUUCGUGGGGGGAUUUUGUUGUUGUUUCUUUGUUUCUUUUCUUCAUAAAGAAGAAAAAGGAAACAACUUCUAGAUGUGCCUUGCGAUAGGGAGGACUUUGUCCUCUCAAGUCUCCCUGUCGUAUCCAGAUCACAGCUGAACCCACUGGGCCUUGGCGCCAAACCUCAGCAGGGCAGCAUUGAGACUCAUGGACUAAAGGAAAGCUCUUGCGGUCGCACUAGUGUGGAAUUCUCGGGUGUCAAGG

Target: TDP-43 (Homo sapiens, UniProt Q13148 1-414)
Sequence (Q13148 whole entry): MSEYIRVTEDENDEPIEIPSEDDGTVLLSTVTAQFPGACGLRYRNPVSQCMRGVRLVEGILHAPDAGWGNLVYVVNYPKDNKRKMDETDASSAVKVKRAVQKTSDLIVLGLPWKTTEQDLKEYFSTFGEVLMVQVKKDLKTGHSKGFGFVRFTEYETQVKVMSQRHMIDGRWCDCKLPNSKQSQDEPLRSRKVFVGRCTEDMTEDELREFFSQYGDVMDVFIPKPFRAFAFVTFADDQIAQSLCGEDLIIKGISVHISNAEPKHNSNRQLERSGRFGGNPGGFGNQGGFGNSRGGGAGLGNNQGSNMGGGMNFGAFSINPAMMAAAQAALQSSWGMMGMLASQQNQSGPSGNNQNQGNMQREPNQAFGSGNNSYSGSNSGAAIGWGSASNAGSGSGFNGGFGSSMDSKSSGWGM
Test: RNA Bind-n-Seq with designed 260-mer pool; 25 mM Tris-HCl, 150 mM KCl, 3 mM MgCl2, BSA (printed 500 mg/mL), 20 units/mL SUPERase IN; pH not stated; 500 nM RNA pool, 1 h, 4 C; TDP-43 5, 50, 500 nM; high values mean tight binding
Conditions: protein: recombinant; tags: SBP (GST cleaved off with PreScission; pGEX-GST-SBP)
Summary of the method: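 Binding (R) is the ratio of each oligo's mapped-read-normalized abundance in the bound fraction to its abundance in the input. To obtain it, SBP-tagged recombinant TDP-43 (5, 50 or 500 nM) on streptavidin beads was incubated with 500 nM of an in vitro-transcribed 260-nt 3′ UTR oligo pool for 1 h at 4 °C in 25 mM Tris-HCl, 150 mM KCl, 3 mM MgCl2, BSA and SUPERase IN. The RNA retained after washing was released with biotin, then reverse transcribed, amplified by PCR and sequenced.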

Binder | binding signal
B1 | 0.718 R (bound/input frequency ratio)
B2 | 0.765 R (bound/input frequency ratio)
B3 | 5.97 R (bound/input frequency ratio)
B4 | 0.475 R (bound/input frequency ratio)
B5 | 0.462 R (bound/input frequency ratio)
B6 | 0.257 R (bound/input frequency ratio)
B7 | 1.48 R (bound/input frequency ratio)
B8 | 0.157 R (bound/input frequency ratio)
B9 | 1.65 R (bound/input frequency ratio)
B10 | 0.455 R (bound/input frequency ratio)
B11 | 0.0389 R (bound/input frequency ratio)
B12 | 1.03 R (bound/input frequency ratio)
B13 | 0.269 R (bound/input frequency ratio)
